Compound activity as filed in PubChem BioAssay.
The list is not random: actives were taken first. Their share in the collection is about 1.4%.
LANA-H2A inh – blocks KSHV LANA binding to histone H2A/H2B | Q9QR71 | inhibition, % (no concentration beside the values) | 0.6% of 320,000 active | cell-free LANA-H2A/H2B peptide, fluorescence polarization; in the data active = inhibition mostly above about 10%, no sharp cut-off; inactive = mostly below about 6.7%
EBNA-1 inhibitor – blocks EBNA-1 binding to DNA | EBNA-1 DNA binding, fluorescence polarization | inhibition, % at 14.8 µM | 0.34% of 300,000 active | AID 1950; in the data active = inhibition above about 28%
ZTA DNA inh – ZTA (EBV) inhibition in EBNA-1 counter-screen; ZTA-DNA binding, fluorescence polarization; P03206; 0.15% of 320,000 active; inhibition, % at 11 µM; in the data active = inhibition above about 33%
LYPLA2 inh – blocks human lysophospholipase 2, a PME1 counter-screen | O95372 | 0.38% of 320,000 active | AID 2177 | inhibition, % at 5.9 µM | recombinant LYPLA2, FP-Rh probe fluorescence polarization;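 active = inhibition above the screen-wide mean plus 3 SD, limit set per campaign, cut at about 26% in these data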;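 also: 0% = LYPLA2 with DMSO and 100% = wells lacking LYPLA2 enzyme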
Target sequence (O95372 whole entry, looked up): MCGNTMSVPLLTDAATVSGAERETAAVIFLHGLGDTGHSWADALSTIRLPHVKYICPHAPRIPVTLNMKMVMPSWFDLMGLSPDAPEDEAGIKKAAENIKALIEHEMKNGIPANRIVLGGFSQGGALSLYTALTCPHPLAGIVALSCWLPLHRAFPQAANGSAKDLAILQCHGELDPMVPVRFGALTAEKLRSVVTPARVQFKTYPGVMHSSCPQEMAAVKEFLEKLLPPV
LYPLA1 counter – counter-screen for PME1 inhibitors: inhibitors of human LYPLA1 | O75608 | recombinant LYPLA1, FP-Rh probe fluorescence polarization | inhibition, % at 5.9 µM | 0.16% of 320,000 active | AID 2174;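 active = inhibition above the mean of all tested compounds plus 3 SD, set per campaign, cut at about 14% in these data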;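 also: inhibitors block serine hydrolase probe labeling of LYPLA1 so polarization falls; 0% = enzyme with DMSO and 100% = wells lacking LYPLA1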
Target sequence (O75608 whole entry, looked up): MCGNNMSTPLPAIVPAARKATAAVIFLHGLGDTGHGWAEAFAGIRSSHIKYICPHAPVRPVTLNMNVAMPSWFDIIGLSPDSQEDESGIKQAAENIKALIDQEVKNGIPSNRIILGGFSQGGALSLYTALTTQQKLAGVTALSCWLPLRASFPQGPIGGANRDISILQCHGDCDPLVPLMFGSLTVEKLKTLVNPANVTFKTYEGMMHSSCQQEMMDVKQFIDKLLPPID
LYPLA2 confirm – counter-screen for PME1 inhibitors: confirmation of human LYPLA2 inhibitors. shares compounds with LYPLA2 inh. recombinant LYPLA2, FP-Rh probe fluorescence polarization. inhibition, % at 5.9 µM. 72% of 1,100 active. AID 2232;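 active = mean inhibition across replicates above the hit cutoff set in the primary screen, cut at about 26% in these data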;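 also: blocked labeling of the enzyme by serine hydrolase FP-Rh probe lowers polarization; 0% = enzyme with DMSO and 100% = wells lacking LYPLA2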
LYPLA2 ABPP – blocks human acyl-protein thioesterase 2 in gel ABPP | shares compounds with LYPLA2 inh | rhLYPLA2 in mouse brain proteome, gel ABPP FP-Rh | inhibition, % at 20 µM | 30% of 150 active | AID 652029;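 active = inhibition of LYPLA2 enzyme probe labeling above about 50%, limit read from the data; inactive = inhibition below that limit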;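 also: loss of FP-Rh probe labeling of the LYPLA2 gel band measured as band density; 0% = DMSO only control band and 100% = blank gel background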
Numbers without * were called inactive; i = inactive; x = not tested or not shown.

SMILES	LANA-H2A inh	EBNA-1 inhibitor	ZTA DNA inh	LYPLA2 inh	LYPLA1 counter	LYPLA2 confirm	others
Cc1cc(C)cc(OCC(O)CN2CCC(CN3C(=O)c4cccc5cccc(c45)C3=O)CC2)c1 (stereo unspecified)	2.0	8.1	0.2	46.0*	8.6	48.8*
O=C(O)c1cccc(N2C(=O)c3ccc(Oc4ccc(Cl)cc4)cc3C2=O)c1	-6.1	1.5	20.0	52.6*	-2.9	67.6*	LYPLA2 ABPP=55.0*
O=C(COc1ccc(S(=O)(=O)NCc2ccccc2)cc1Cl)NCc1ccncc1	-5.3	-15.7	3.2	40.6*	-2.0	46.0*
Cc1cc(OCC(=O)Nc2ccc(CN3CCOCC3)cc2)c2c(C)c(C)c(=O)oc2c1	1.7	15.0	14.0	30.5*	-1.4	36.0*
Cc1cc(C)nc(N2CCCC(C(=O)NCc3cccc(C(F)(F)F)c3)C2)n1 (stereo unspecified)	1.7	-20.6	-11.8	0.0	-2.1	x
COc1ccc(/C=N/NC(=O)CC(=O)NCc2cccnc2)cc1[N+](=O)[O-]	-4.2	3.5	-10.2	-0.7	1.1	x
CCCCCCOc1ccc(OC(=O)c2ccncc2)cc1	-7.2	2.3	4.6	47.3*	7.8	56.2*
COc1ccc(OCC(=O)Nc2cc3c(cc2C(=O)O)OCCCO3)cc1	-1.0	3.5	0.8	2.0	0.9	x
CCn1nc(C)cc1C(=O)N1CCCC(N2CCN(c3cccc(Cl)c3)CC2)C1 (stereo unspecified)	-2.3	1.0	16.3	45.9*	3.0	46.5*
C/C(CCC(C)C)=N\NC(=S)Nc1cc(S(=O)(=O)N2CCOCC2)ccc1N1CCOCC1	i	-2.1	0.7	28.2*	6.1	62.1*
Cc1ccn2cc(-c3cccc(S(=O)(=O)N4CCCC4)c3)nc2c1	-2.1	10.0	16.9	0.9	-3.4	x
CC1CCC(NC(=O)CCN2C(=O)C3C4C=CC(C4)C3C2=O)CC1 (stereo unspecified)	-1.7	7.1	22.8	1.7	-2.9	x
Cc1nc([N+](=O)[O-])cn1CC(=O)Nc1ccc(F)c(Cl)c1	-0.8	0.8	-0.2	44.7*	-0.9	59.1*	LYPLA2 ABPP=70.0*
COc1ccc(N2CCN(C(=O)CN(C)S(=O)(=O)c3cccs3)CC2)cc1	1.6	-4.6	-17.5	28.5*	4.5	36.2*
Cc1ccc(NC(=O)C2CCCN2S(=O)(=O)c2ccc(-c3ccc(=O)[nH]n3)s2)c(C)c1 (stereo unspecified)	-4.4	2.2	-4.8	1.8	-7.0	x
CCCN1CCN(C(=O)C(C)n2nc(C)c3sc4ccccc4c3c2=O)CC1 (stereo unspecified)	-0.7	-4.3	10.5	-0.2	1.0	x
COc1ccc(Cc2nnc(SCC(=O)N3CCCCC3)o2)cc1	2.6	-2.0	-6.1	6.3	-0.1	x
N#Cc1ccc(OCC(=O)N2CCN(c3ccc(C(F)(F)F)cn3)CC2)cc1	5.5	x	4.7	64.1*	3.7	32.3*
O=C(O)C1Nc2c(O)cc(Cl)c([N+](=O)[O-])c2C2C=CCC12 (stereo unspecified)	8.8	57.8*	90.5*	34.8*	-13.6	-2.2
Clc1ccc2nc3c4ccccc4cnn3c2c1	5.2	7.4	-9.9	2.0	-0.1	x
O=C(N1CCCCC1)N1CCN(C(c2ccccc2)c2ccccc2)CC1	3.9	-15.2	-14.7	-0.2	-1.3	x
O=C(NNC(=O)c1cc2ccccc2oc1=O)c1ccccc1[N+](=O)[O-]	2.2	1.1	-10.4	27.5*	4.9	2.5
COc1ccccc1OCC(=O)Nc1cccc(S(=O)(=O)NC2=NCCCCC2)c1	x	-8.3	-0.1	-2.0	-0.3	x
Cc1ccc(C(=O)Nc2cccc(C(=O)NC3CCCCC3)c2)cc1	0.9	-3.3	-12.3	30.1*	-2.0	30.9*
Cc1cc(Br)ccc1NC(=O)CN(C)Cc1cccs1	-0.5	1.6	5.7	7.0	-3.2	x
SMILES	LANA-H2A inh	EBNA-1 inhibitor	ZTA DNA inh	LYPLA2 inh	LYPLA1 counter	LYPLA2 confirm	others
COc1ccc2c(c1)C(=O)[C@@H](O)[C@H](c1ccc(OC)c(Br)c1)O2	1.2	6.2	9.4	70.2*	2.3	70.5*	LYPLA2 ABPP=63.0*
CC(C)(C)c1ccc(NC(=O)CSc2n[nH]c(=O)n2C2CC2)cc1	-0.6	x	x	x	x	x
Cc1cc(NC(=O)CSc2nc(CCC3CCCC3)nc3ccccc23)no1	1.1	5.0	7.3	1.9	-3.8	x
CC(C)CCN1C(=O)c2ccc(C(=O)NCc3ccco3)cc2C1=O	-7.1	4.0	-5.1	28.4*	6.8	21.4
Cc1cc(Cl)ccc1OCC(=O)Nc1ccccc1N1CCOCC1	7.7	9.3	7.6	-4.1	-6.3	x
CNC(=O)c1nc(C)c(C2(C)CC(c3cccc([N+](=O)[O-])c3)=NO2)s1 (stereo unspecified)	2.6	1.2	-5.2	26.0*	2.0	28.6*
C#CCOCCOCCOCCNc1nc(N2CCN(C(=O)CCCCCCCCCCNC(=O)[C@H]([C@@H](C)CC)n3cc(CCCCCN)nn3)CC2)nc(N2CCN(C(=O)CCCCCCCCCCNC(=O)[C@@H]([C@H](C)O)n3cc(C)nn3)CC2)n1	-1.6	9.6	8.9	29.1*	-0.5	29.5*
O=C(O)c1cccc(S(=O)(=O)Nc2cc(Cl)ccc2Cl)c1	1.6	8.1	-1.0	8.1	4.6	x
COc1cccc(CCN2CCC(CNS(=O)(=O)c3cc(-c4cc(C)no4)ccc3OC)CC2)c1	0.5	-2.2	3.4	-1.1	-1.9	x
Nc1nc(-c2ccc3c(c2)OCCO3)cs1	-0.5	-6.2	-8.1	9.9	5.7	x
Cc1coc2c1C(=O)C(=O)c1c-2ccc2c1CCCC2(C)C	-17.0	8.0	-10.9	34.9*	5.2	56.3*
Cc1ncc([N+](=O)[O-])n1CC(=O)Nc1ccc(F)c(F)c1	-3.1	-29.5	0.5	66.6*	1.4	59.8*	LYPLA2 ABPP=44.0
O=C(CSc1ccc(Cl)cc1)NC(=O)c1ccccc1	-0.3	x	-27.4	4.3	0.2	x
Cc1ncc([N+](=O)[O-])n1CC(=O)Nc1ccc(Cl)cc1	1.1	3.1	-9.6	47.1*	-0.7	50.9*	LYPLA2 ABPP=34.0
CCOC(=O)C1=C(COC(=O)C(C)(C)Oc2ccc(Cl)cc2)NC(=O)NC1C (stereo unspecified)	0.8	x	2.9	-1.0	0.3	x
CC1=C(CC(=O)NCC(=O)NCC(=O)O)c2cc(F)ccc2/C1=C/c1ccc(S(C)=O)cc1 (stereo unspecified)	2.6	x	x	x	x	x
COc1cccc(-c2nc(CS(=O)(=O)CC(=O)Nc3c(C)cccc3C)c(C)o2)c1	3.5	1.5	1.1	-1.1	-2.8	x
CN(Cc1nc(-c2ccc(Cl)cc2)no1)C(=O)c1ccc2c(c1)OCO2	x	-7.4	8.9	33.8*	13.3	34.5*
O=c1c2cc(N3CCOCC3)ccc2[nH]c(=S)n1Cc1ccco1	3.8	-0.5	-7.8	6.3	2.0	x
COc1ccc2c(c1OC)C(C1c3c(cc4c(c3OC)OCO4)CCN1C)OC2=O (stereo unspecified)	-1.9	2.0	-6.8	0.8	1.1	x
CCCCCn1c(SCC(=O)OCC)nc2cc(C(=O)NCc3ccco3)ccc2c1=O	-1.6	20.1	-2.2	34.1*	-8.0	-3.6
